Measurements taken from the supplement of paper PMC11732987, “Enantioselective OTUD7B fragment discovery through chemoproteomics screening and high-throughput optimisation” (Communications Chemistry, 2025).

Columns and labels:
Experiment in all cases: log2 ratio of Biotin-Ahx-Ub-VS probe labelling (fragment/DMSO); higher = less target engagement (more negative = stronger competition), active = hit call of the paper (q ≤ 0.05, log2 ratio ≤ -1)
Conditions in all cases: compound concentration: 200 uM; treatment time: 3 h
USP42 = biological target: T1, USP42 (UniProt Q9H9J4)
T1 sequence (whole entry): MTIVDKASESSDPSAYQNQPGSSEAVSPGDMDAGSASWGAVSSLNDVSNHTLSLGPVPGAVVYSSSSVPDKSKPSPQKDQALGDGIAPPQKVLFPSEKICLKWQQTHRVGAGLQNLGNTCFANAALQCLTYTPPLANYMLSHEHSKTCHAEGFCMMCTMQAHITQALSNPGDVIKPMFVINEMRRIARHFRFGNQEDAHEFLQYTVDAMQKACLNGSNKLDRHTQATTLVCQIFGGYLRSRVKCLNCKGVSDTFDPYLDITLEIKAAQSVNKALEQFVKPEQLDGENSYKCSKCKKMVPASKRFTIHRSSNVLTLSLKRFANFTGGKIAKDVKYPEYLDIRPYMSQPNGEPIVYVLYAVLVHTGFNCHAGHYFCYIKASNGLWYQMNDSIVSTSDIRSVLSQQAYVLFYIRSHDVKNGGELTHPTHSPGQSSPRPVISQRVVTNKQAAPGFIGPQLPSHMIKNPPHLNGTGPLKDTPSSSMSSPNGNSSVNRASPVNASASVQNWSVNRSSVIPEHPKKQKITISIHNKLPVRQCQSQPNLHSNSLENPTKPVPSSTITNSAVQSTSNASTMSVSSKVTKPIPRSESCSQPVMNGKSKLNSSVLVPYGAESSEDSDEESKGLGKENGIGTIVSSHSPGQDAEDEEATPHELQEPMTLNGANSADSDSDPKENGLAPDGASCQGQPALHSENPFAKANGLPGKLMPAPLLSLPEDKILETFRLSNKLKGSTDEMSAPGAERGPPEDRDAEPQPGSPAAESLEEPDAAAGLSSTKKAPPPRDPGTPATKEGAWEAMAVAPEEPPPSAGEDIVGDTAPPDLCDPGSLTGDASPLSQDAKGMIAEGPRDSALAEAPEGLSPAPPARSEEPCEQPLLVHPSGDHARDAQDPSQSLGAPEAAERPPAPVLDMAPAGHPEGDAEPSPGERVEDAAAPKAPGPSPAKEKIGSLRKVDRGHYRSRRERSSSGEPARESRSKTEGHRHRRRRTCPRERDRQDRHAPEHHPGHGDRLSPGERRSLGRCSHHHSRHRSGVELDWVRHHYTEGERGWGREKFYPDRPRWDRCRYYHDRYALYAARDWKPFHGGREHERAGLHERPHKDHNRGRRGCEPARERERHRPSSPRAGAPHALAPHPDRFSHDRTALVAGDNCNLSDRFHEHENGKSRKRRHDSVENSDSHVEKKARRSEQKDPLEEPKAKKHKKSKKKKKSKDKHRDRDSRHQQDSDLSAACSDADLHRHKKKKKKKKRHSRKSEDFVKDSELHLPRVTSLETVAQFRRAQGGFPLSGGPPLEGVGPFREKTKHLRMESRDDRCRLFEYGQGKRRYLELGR
How it was run: (§1)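 Labelling with Biotin-Ahx-Ub-VS (0.5 µM final, 1 h) followed a 3 h triplicate treatment of HEK293T lysate (495 µg per sample, Tris/CHAPS/IGEPAL buffer with protease inhibitors) with fragment at 200 µM or vehicle. Labelled DUBs were NeutrAvidin-enriched, digested with LysC and trypsin, and run by diaPASEF LC-MS/MS. The values, average log2 fragment/vehicle ratios by unpaired t-test, come from global-median-normalised Spectronaut label-free quantities. Proteins with ≥2 unique peptides were used.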

USP46 = USP46 (UniProt P62068)
How it was run: as §1

USP47 = biological target: T2, USP47 (UniProt Q96K76)
T2 sequence (whole entry): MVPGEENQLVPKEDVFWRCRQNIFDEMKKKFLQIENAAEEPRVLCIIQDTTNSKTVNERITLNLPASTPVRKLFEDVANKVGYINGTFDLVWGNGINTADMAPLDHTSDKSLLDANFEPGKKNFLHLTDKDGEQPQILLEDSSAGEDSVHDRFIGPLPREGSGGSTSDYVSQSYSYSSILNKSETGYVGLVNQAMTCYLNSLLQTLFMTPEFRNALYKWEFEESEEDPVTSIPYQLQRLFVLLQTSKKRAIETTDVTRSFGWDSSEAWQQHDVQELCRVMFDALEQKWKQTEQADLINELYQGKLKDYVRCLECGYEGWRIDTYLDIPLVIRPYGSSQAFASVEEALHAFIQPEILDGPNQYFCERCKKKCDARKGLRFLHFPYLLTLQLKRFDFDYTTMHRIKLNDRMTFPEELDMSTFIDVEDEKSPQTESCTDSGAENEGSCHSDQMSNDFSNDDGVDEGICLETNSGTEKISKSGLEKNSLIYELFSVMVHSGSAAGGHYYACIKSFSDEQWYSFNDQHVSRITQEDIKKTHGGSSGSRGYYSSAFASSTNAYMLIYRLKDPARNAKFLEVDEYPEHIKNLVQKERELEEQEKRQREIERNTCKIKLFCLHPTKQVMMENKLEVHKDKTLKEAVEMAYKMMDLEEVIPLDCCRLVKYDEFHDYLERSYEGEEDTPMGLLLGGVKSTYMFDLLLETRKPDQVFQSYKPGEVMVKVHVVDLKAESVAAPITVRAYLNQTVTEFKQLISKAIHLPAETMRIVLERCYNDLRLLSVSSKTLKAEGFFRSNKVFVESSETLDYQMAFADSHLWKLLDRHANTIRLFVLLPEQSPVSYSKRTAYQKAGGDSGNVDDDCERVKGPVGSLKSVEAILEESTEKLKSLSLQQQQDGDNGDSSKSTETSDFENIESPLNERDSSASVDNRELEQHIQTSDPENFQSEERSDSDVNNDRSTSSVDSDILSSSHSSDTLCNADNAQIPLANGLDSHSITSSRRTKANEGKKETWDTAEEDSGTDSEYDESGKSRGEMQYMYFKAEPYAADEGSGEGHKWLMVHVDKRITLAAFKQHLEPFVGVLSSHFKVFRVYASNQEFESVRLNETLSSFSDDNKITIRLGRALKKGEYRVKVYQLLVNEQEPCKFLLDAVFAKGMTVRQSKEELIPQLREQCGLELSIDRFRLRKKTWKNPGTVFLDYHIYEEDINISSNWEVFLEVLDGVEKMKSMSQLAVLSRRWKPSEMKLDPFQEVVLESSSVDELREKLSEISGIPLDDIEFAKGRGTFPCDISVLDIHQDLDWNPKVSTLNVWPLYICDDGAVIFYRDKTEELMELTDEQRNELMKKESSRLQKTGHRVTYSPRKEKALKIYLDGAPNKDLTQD
How it was run: as §1

USP48 = biological target: T3, USP48 (UniProt Q86UV5)
T3 sequence (whole entry): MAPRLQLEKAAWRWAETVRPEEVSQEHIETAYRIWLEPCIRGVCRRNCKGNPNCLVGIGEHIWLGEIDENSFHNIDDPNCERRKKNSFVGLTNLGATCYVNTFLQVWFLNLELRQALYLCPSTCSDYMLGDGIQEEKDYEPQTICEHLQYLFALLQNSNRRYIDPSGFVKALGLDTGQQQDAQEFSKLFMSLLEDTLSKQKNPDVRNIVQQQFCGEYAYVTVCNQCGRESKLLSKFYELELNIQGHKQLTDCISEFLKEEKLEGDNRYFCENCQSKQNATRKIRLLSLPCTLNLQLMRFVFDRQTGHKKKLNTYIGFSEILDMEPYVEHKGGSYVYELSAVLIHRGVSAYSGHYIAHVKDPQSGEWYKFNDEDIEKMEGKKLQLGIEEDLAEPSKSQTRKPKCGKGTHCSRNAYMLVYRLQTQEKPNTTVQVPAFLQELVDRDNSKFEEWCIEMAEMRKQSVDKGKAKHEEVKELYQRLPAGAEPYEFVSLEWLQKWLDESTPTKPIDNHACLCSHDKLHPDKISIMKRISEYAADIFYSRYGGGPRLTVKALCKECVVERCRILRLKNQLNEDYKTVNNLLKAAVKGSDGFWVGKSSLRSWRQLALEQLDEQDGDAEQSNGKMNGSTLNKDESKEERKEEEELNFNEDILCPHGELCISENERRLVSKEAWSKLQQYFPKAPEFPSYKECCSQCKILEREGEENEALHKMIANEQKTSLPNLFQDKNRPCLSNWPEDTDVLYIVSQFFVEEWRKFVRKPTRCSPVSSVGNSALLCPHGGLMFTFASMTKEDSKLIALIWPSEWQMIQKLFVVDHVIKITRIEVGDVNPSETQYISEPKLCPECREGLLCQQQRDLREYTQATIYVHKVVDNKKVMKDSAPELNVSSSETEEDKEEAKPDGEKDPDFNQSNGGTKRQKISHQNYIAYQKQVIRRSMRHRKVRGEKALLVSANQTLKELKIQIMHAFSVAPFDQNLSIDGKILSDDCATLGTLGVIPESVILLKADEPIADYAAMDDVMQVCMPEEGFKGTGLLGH
How it was run: as §1

USP5 = biological target: T4, USP5 (UniProt P45974)
T4 sequence (whole entry): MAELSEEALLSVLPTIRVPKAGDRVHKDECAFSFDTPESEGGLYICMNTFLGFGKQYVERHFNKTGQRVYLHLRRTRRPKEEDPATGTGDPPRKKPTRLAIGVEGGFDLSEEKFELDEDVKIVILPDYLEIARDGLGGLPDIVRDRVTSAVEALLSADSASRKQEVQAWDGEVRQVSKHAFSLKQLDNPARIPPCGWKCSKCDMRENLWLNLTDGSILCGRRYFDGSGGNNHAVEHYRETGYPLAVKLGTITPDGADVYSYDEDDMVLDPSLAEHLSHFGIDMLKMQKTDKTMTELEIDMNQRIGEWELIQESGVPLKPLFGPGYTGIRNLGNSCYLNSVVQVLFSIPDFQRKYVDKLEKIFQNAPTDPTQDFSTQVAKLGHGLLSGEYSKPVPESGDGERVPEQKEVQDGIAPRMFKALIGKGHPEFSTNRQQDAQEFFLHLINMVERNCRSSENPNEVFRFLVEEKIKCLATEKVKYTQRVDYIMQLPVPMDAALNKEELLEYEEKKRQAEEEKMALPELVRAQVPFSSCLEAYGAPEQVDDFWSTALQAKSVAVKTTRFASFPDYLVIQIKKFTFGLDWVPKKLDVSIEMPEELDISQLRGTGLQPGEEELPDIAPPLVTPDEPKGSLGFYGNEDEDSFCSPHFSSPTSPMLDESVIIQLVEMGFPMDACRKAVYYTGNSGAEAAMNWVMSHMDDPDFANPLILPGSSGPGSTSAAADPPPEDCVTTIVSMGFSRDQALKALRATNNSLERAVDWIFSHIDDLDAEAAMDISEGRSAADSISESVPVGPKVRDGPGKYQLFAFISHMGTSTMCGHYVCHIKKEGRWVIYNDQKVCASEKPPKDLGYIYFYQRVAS
How it was run: as §1

USP54 = USP54 (UniProt Q70EL1)
How it was run: as §1

USP7 = USP7 (UniProt Q93009)
How it was run: as §1

USP8 = biological target: T5, USP8 (UniProt P40818)
T5 sequence (whole entry): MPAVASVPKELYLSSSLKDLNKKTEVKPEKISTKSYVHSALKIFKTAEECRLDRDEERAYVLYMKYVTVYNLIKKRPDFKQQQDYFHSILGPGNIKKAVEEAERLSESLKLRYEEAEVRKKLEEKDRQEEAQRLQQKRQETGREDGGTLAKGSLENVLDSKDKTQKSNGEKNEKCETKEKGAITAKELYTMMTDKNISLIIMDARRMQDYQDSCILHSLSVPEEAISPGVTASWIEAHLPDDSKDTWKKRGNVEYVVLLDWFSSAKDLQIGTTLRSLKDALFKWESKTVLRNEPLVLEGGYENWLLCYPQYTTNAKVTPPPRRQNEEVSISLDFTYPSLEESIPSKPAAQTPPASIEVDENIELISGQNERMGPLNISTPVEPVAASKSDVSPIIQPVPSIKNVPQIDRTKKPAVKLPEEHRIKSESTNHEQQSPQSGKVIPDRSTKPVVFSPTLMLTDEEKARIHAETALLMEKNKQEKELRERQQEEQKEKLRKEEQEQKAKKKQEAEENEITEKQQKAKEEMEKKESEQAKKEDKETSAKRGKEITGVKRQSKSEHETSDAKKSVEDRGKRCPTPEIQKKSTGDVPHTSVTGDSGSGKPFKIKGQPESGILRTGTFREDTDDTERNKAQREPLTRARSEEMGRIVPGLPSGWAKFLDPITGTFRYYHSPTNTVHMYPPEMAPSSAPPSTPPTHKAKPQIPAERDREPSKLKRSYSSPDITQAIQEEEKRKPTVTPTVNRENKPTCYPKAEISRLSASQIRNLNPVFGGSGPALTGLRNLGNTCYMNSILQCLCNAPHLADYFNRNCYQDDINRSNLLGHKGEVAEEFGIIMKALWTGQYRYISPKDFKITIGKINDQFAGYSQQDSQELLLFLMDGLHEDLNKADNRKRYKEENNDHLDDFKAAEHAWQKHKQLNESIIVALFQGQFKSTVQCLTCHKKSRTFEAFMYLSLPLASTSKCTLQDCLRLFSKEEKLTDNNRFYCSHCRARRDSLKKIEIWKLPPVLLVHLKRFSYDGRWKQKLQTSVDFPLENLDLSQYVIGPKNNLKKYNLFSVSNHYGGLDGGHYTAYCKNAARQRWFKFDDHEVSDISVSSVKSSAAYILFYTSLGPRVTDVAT
How it was run: as §1

USP9X = USP9X (UniProt Q93008)
How it was run: as §1

UniProt O00487 = biological target: UniProt O00487
How it was run: as §1

Measured: log2 ratio of Biotin-Ahx-Ub-VS probe labelling

Chain of USP54 (Q70EL1 whole entry): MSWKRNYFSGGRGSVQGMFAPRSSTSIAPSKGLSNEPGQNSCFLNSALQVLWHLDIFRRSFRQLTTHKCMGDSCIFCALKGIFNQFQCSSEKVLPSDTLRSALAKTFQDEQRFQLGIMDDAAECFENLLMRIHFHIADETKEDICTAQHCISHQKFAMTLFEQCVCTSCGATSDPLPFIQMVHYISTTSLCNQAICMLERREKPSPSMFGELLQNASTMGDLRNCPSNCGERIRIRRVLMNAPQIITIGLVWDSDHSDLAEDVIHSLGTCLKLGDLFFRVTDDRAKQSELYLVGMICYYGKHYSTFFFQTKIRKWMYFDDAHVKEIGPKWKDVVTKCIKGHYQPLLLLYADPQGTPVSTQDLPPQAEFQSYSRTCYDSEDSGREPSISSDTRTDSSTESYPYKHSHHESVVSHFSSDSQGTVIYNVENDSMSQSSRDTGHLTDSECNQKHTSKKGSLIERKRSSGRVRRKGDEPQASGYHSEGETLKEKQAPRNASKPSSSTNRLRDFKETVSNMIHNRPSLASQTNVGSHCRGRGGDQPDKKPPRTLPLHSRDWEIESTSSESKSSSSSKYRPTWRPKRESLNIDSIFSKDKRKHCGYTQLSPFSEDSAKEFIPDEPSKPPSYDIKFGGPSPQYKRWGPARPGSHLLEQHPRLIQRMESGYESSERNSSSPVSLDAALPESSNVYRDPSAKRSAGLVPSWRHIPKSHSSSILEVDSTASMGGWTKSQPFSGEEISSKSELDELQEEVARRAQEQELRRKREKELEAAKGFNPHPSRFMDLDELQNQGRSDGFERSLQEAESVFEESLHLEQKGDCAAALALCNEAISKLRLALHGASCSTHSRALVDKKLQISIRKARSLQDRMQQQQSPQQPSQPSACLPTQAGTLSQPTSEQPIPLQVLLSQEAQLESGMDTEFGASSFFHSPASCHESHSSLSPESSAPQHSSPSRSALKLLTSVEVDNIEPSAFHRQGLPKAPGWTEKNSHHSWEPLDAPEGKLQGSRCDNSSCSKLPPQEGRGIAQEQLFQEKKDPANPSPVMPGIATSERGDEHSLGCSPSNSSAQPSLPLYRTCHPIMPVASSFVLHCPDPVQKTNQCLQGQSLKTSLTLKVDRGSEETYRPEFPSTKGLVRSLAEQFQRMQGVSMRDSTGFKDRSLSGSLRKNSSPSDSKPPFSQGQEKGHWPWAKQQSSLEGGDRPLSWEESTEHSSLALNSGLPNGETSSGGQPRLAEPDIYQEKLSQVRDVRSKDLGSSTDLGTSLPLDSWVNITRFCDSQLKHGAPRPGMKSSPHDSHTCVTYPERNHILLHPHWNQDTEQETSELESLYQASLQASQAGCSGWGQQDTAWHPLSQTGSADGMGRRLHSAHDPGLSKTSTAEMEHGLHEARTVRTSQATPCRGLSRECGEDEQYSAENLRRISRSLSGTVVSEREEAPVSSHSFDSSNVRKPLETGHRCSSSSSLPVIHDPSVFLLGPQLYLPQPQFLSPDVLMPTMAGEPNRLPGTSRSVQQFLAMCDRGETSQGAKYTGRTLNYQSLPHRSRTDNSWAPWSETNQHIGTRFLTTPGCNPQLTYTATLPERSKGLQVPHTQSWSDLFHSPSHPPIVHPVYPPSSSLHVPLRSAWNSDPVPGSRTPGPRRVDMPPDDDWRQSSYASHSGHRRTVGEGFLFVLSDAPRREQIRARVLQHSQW
Chain of USP9X (Q93008 whole entry): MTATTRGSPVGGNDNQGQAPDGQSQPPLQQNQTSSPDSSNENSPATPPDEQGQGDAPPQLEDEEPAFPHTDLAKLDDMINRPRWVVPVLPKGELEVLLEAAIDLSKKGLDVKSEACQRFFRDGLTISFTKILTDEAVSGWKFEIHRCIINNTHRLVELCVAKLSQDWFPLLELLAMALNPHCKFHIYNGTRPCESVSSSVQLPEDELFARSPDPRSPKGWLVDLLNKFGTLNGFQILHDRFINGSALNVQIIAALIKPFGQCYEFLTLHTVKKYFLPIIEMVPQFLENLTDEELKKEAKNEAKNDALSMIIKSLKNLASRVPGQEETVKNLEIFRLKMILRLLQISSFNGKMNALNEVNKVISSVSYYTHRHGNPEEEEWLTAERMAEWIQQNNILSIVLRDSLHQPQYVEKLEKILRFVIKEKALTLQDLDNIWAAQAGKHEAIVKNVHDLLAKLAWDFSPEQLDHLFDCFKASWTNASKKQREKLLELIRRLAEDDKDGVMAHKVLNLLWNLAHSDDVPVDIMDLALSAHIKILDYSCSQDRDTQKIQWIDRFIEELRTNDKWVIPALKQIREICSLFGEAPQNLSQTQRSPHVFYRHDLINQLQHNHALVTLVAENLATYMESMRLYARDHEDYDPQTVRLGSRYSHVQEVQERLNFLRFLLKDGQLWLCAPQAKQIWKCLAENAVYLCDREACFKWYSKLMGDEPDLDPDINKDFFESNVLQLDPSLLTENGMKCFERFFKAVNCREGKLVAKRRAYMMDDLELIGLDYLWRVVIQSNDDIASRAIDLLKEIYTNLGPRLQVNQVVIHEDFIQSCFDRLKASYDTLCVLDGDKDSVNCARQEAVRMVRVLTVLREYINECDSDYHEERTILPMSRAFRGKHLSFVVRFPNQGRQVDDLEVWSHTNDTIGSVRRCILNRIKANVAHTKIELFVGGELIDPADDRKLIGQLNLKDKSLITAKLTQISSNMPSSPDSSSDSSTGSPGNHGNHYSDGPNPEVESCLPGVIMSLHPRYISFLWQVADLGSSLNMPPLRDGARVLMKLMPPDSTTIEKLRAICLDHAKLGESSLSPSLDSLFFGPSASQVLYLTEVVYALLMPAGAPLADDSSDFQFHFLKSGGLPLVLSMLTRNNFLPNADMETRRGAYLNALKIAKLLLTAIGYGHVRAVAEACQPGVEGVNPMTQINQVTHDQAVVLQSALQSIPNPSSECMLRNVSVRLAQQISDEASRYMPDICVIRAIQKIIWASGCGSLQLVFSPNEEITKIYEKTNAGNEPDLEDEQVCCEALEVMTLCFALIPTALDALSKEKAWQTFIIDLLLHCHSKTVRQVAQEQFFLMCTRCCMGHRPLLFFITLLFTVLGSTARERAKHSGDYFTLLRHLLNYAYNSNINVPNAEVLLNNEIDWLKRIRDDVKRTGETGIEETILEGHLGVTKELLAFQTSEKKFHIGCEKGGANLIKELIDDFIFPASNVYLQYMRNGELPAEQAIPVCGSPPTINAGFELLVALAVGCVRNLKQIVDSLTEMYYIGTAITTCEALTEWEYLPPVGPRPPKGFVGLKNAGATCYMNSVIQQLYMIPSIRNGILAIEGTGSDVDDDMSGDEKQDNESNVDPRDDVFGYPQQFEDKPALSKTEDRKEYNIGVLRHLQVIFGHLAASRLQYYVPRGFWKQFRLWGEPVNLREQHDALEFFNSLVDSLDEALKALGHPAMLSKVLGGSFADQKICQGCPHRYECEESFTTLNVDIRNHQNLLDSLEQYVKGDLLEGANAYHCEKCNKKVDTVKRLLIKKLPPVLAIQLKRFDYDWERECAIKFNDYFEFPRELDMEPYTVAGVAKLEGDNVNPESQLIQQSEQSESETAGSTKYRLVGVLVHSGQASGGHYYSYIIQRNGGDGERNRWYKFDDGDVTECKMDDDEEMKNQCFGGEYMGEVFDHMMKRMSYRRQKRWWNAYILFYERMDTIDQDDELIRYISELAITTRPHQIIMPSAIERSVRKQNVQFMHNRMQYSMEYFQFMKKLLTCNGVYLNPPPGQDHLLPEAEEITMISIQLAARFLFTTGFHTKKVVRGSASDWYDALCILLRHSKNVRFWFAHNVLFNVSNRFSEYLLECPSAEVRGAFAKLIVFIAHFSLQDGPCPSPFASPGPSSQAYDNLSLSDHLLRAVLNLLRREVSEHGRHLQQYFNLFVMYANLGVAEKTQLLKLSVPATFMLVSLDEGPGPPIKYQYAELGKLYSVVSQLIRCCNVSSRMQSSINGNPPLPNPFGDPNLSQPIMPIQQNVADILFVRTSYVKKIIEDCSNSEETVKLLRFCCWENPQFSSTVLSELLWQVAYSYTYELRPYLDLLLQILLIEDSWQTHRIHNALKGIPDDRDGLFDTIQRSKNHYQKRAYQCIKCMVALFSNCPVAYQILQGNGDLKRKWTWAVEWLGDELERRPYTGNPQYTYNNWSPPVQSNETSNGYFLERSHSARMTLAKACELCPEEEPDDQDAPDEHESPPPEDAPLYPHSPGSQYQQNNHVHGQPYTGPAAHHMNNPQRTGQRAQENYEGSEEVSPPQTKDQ
Chain of USP46 (P62068 whole entry): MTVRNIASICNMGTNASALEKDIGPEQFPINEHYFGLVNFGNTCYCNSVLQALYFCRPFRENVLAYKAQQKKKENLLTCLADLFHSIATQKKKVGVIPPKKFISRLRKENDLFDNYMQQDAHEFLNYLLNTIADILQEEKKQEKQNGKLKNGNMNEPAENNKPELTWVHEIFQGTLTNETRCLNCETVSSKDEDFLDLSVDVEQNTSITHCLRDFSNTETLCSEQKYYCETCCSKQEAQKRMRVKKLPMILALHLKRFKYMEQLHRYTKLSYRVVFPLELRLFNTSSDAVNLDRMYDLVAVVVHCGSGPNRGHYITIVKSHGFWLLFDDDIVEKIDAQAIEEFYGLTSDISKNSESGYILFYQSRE
Chain of UniProt O00487 (O00487 whole entry): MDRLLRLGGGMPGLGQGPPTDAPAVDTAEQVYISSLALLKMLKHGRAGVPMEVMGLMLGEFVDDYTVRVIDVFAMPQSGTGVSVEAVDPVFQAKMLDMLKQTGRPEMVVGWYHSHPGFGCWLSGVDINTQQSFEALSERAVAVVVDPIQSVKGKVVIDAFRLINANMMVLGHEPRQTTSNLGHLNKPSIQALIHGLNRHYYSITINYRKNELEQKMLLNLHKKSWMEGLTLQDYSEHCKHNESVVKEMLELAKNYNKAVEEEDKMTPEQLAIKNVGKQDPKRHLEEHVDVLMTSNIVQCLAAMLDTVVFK

Cl.Cn1nc2c(c1CNC(=O)CCl)CCCC2
inactive: USP42 -0.241 | USP46 0.117 | USP47 0.0138 | USP48 -0.0889 | USP5 0.0696 | USP54 0.268 | USP7 -0.055 | USP8 -0.598 | USP9X -0.188 | UniProt O00487 0.0603
